GPT2 inhibitor = Primary qHTS assay for inhibitors of Glutamate pyruvate transaminase 2 (GPT2); Recombinant GPT2, coupled pyruvate oxidase/HRP Amplex Red fluorescence; Potency, µM (doses to about 57.7 µM), inactives show top-dose activity change, negative = inhibition, most hits filed as inhibitors; hit rate 0.25% among 100,000; AID 1671188, 2021; also: % is scaled to controls: 0 for no effect and ±100 for the full control effect; nearly all actives have a fitted effect of over 60% in size
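Inhibition is scored from Amplex Red fluorescence generated when pyruvate oxidase and HRP act on pyruvate released by GPT2. Reactions contain 10ng/uL enzyme, 250uM a-KG and 2mM L-alanine and run 30 min at room temperature.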
NIH3T3 tox = Cytotoxic Profiling in NIH 3T3 Cell Line of Diverse Libraries Using Quantitative High-Throughput Screening; NIH 3T3 viability, CellTiter-Glo ATP luminescence, 48-72 h; Potency, µM (doses to about 96.7 µM), without a hit: top-dose activity change, negative = cytotoxicity, usual class: inhibitors; hit rate 4.3% among 94,000; AID 1345082, 2018; also: % is scaled to controls: 0 for no effect and ±100 for the full control effect; nearly all actives have a fitted effect of over 55% in size
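Cells were seeded at 400 per well, treated with pin-transferred compound, and kept 48 or 72 hr at 37 °C before CellTiter-Glo addition and luminescence imaging of cellular ATP.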
HEK cytotox = Cytotoxic Profiling in HEK 293 Cell Line of Diverse Libraries Using Quantitative High-Throughput Screening; HEK 293 viability, ATP luminescence (CellTiter-Glo), 48-72 h; Potency, µM (highest dose often 115 µM), for the others: top-dose activity change, negative = cytotoxicity, actives largely listed as inhibitors; hit rate 6.6% among 94,000; also: % is scaled to controls: 0 for no effect and ±100 for the full control effect; nearly all actives have a fitted effect of over 60% in size
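Cytotoxicity was scored by loss of ATP-coupled luminescence (CellTiter-Glo) in HEK 293 cells. Compound treatment ran 48 or 72 hr at 37 degree Celsius, 5% CO2, 95% humidity.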
hNpr1 antagonist = Natriuretic polypeptide receptor (hNpr1) antagonism - Primary qHTS | Atrial natriuretic peptide receptor 1 (Homo sapiens), P16066 | HEK293 hNpr1 GloSensor cGMP, ANP-stimulated luminescence | Potency, µM (series often up to 46.3 µM), for inactives: at the top dose activity change, negative = inhibition, hits mostly inhibitors | hit rate 1.6% among 76,000 | AID 1347048, 2019; calls by dose curve; also: % is scaled to controls: 0 for no effect and ±100 for the full control effect; nearly all actives have a fitted effect of over 60% in size
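Compound pre-incubated 30 min at room temperature on GloSensor-loaded HEK293 cells stably carrying hNpr1 and the pGS-40F cGMP biosensor. Stimulation uses hNppA at 0.1 nM final; luminescence is taken at baseline and 20 min post-agonist.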
FLuc inh-1 = Firefly luciferase inhibition profiling of diverse chemical library using quantitative high-throughput screening; hit rate 2.5% among 76,000; Luciferin 4-monooxygenase (Photinus pyralis), P08659; purified P. pyralis luciferase, luminescence, biochemical; Potency, µM (series often up to 115 µM), usual class: inhibitors; AID 1347043, 2019; also: % is scaled to controls: 0 for no effect and ±100 for the full control effect; nearly all actives have a fitted effect of over 65% in size
Target sequence (P08659 whole entry, looked up): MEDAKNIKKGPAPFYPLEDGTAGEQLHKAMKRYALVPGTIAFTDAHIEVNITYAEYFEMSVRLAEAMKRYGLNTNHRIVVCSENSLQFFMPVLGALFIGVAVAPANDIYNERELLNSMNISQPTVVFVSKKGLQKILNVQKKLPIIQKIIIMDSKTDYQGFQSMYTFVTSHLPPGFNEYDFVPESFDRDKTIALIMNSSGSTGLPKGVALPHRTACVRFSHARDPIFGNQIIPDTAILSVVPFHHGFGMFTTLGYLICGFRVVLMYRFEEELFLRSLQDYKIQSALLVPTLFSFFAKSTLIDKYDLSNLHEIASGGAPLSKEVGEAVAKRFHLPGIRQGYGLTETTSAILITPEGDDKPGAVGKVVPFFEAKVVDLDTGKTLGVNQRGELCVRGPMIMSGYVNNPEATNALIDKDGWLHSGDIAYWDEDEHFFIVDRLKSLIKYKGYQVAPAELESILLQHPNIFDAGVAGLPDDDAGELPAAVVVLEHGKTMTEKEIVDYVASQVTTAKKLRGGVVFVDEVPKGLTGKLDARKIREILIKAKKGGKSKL
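Purified P. pyralis luciferase (10nM final) in 50mM Tris acetate pH 7.5, 10mM Mg acetate, 0.01% Tween-20, 0.05% BSA with 10uM D-luciferin and 10uM ATP. Compounds titrated qHTS. Luminescence imaged on CCD.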
FLuc SDR no ATP = Firefly luciferase (FLuc-C-HiBiT) SDR gain of signal screen - without ATP; shares compounds with FLuc inh-1; Purified FLuc-C-HiBiT, Nano-Glo HiBiT luminescence, no ATP; Potency, µM (highest dose often 32.7 µM), inactives show at the top dose activation (signal gain), usual class: activators; hit rate 7.8% among 1,300; also: nearly all actives have a fitted effect of over 55% in size
FLuc SDR ATP = Firefly luciferase (FLuc-C-HiBiT) SDR gain of signal screen - plus ATP; Potency, µM (highest dose often 32.7 µM), for the others: top-dose activation (gain of signal), usual class: activators; purified FLuc-C-HiBiT + ATP, HiBiT complementation luminescence; shares compounds with FLuc inh-1; hit rate 8.7% among 1,300;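 also: signal reports ligand binding via conformational change of the enzyme rather than luciferase catalysis; % of control where 0% means no effect; nearly all actives have a fitted effect of over 55% in size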
FLuc inh-2 = Firefly luciferase (FLuc-C-HiBiT) enzymatic inhibition screen - Functional assay; Potency, µM (highest dose often 32.7 µM), for the others: at the highest dose activity change, negative = inhibition, most hits filed as inhibitors; purified FLuc-C-HiBiT enzyme, luciferin luminescence; shares compounds with FLuc inh-1; hit rate 42% among 1,300; also: % is scaled to controls: 0 for no effect and ±100 for the full control effect; nearly all actives have a fitted effect of over 70% in size
Active calls of the source: *; i = inactive; ? = inconclusive; . = no result given; [ ] = remark or other dose. An excerpt weighted towards active compounds, which were near 10% of everything screened. Unless noted, calls follow the shape of the dose curve; as a rule, active = well fitted curve in the direction sought with a large enough effect; inconclusive = small, poorly fitted or top-dose-only effect, or another doubt; inactive = no such curve, though single readings can be large; an effect the other way counts as inactive or inconclusive. Potency is read from the fitted curve at half-maximal effect.

SMILES	GPT2 inhibitor	NIH3T3 tox	HEK cytotox	hNpr1 antagonist	FLuc inh-1	FLuc SDR no ATP	FLuc SDR ATP	FLuc inh-2
Cc1ccc(C(=O)COC(=O)c2cc(-c3cccs3)nc3ccccc23)cc1	.	.	.	.	.	12.0%	11.0%	?
O=C(c1ccncc1)N1CCC2(CC1)N=C(c1ccc(Cl)cc1)NO2	i	-15.6%	?	-18.9%	i	.	.	.
O=C(Cc1c[nH]c2ncc(-c3cccc(CO)c3)cc12)NCc1cccnc1	3.0%[88.5 µM]	?	-21.8%[172 µM]	-9.4%[70.6 µM]	i	.	.	.
CCn1cc(-c2ccccc2)cc1C(=O)NC(C)c1cccnc1 (stereo not drawn)	-10.3%	?	?	-4.2%	i	.	.	.
C[S+](=O)([O-])NC1CC2(CCN(C(=O)Cc3c[nH]c4ccccc34)CC2)c2ccccc21 (stereo not drawn)	-7.2%	-12.3%	-3.1%	.	.	.	.	.
O=C(C1CCCN1C(=O)c1cccc(-c2ccccn2)c1)N1CCC(Cc2ccccc2)CC1 (stereo not drawn)	i	?	?	.	.	.	.	.
COc1ccc(Cn2c(C3CCN(C(=O)c4cccc(C)c4)CC3)n[nH]c2=O)cc1	0.3%	-28.1%	-5.9%	-5.3%	i	.	.	.
COc1ccc(NC(=O)CCC2CCCN(C(=O)CC3=CCCCC3)C2)cc1Cl (stereo not drawn)	3.2%	-27.1%	?	?	?	.	.	.
O=c1c2nc(Nc3cccc(F)c3)ccc2ncn1-c1ccccc1	0.5%[88.5 µM]	.	.	.	.	.	.	.
Cc1cc(-c2nc3ccncc3[nH]2)c(C)[nH]1	-1.7%[88.5 µM]	-25.2%[174 µM]	?	0.9%[70.6 µM]	?	.	.	.
Oc1ccc(-c2nc3ccccn3c2Nc2ccc3c(c2)OCCO3)cc1	.	.	.	.	.	21.4%	16.9%	?
COc1ccc(OC)c(CN2CCCn3nc(C)c(-c4cccnc4N4CCOCC4)c32)c1	i	?	-28.6%	-17.8%	i	.	.	.
Cc1ccc(-c2cc3c(=O)n(CCNC(=O)Cc4ccsc4)ccn3n2)c(C)c1	i	?	?	0.0%	8.91µM*	?	?	6.24µM*
Cc1c(CCNC(=O)c2ccc(Br)o2)sc2nc(-c3ccc(Cl)cc3)nn12	.	.	.	.	.	19.1%	10.5%	?
c1ccc(CCCNc2nccc(-c3ccccn3)n2)nc1	-28.6%	-30.2%	?	1.5%	10µM*	14.4%	15.3%	1.2%
O=C(NC1CCN(c2ccc3nnc(C4CC4)n3n2)C1)c1ccc2c(c1)OCO2 (stereo not drawn)	.	-16.2%	-19.0%	.	.	.	.	.
Fc1ccc(NCc2ccccc2-c2nnc(-c3ccccc3Cl)o2)cc1Cl	.	.	.	.	.	17.3%	9.2%	?
COc1ccc(NC(=O)Nc2ccc(C)n(CC(=O)O)c2=O)cc1	i	i	12.1%	-3.8%	3.98µM*	11.1µM*	?	9.89µM*
